Source: PubChem BioAssay (National Center for Advancing Translational Sciences (NCATS))
Most compounds without a hit are left out; they make up all but 2.5% or so of the library.
D2 antagonist – antagonists of human D2 dopamine receptor. P14416. HEK293 TREx D2 cells, calcium flux, dopamine EC80. inhibition, % at 10 µM. actives 2% (n = 340,000). AID 485344; in the data active means inhibition above about 30%; inactive means below that, where a call was filed
Target sequence (P14416 whole entry, looked up): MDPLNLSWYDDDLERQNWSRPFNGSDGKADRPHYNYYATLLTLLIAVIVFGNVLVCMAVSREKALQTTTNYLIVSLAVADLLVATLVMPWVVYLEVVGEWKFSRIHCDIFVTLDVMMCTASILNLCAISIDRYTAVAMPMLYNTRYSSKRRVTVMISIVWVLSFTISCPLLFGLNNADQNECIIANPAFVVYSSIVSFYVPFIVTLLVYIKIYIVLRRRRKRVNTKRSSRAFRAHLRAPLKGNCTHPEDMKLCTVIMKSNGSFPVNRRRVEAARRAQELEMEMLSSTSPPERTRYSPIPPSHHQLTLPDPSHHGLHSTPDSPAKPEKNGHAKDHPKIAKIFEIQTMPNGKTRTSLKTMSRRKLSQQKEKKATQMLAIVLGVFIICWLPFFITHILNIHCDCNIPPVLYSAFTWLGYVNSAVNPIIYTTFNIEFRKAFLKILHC
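Measurement of antagonist activity uses fluorescent calcium dye in inducible HEK293 T-REx D2 cells: 10 s baseline, compound addition with 180 s read, EC80 dopamine addition with a further 180 s read.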
D2 ag-1 – human D2 receptor agonism in beta-arrestin assay; actives 0.084% (n = 360,000); DiscoveRx PathHunter D2 beta-arrestin, luminescence, 90 min; 100% = 57 uM dopamine signal; AID 624465; activation, % (no concentration beside the values); P14416; in the data active means activation above about 40%; inconclusive means between about 15% and that limit
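Agonist mode: compounds alone added to overnight-plated D2 PathHunter cells for 90 min at 37 C, with 57 uM final dopamine (EC100) defining full response. Beta-arrestin recruitment detected by chemiluminescent reagent, read after 1 h at ambient temperature.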
D2 PAM-1 – positive allosteric modulators of human D2 dopamine receptor; P14416; HEK293 T-REx D2, calcium flux, EC20 dopamine potentiation; potentiation, % at 10 µM; actives 0.34% (n = 340,000);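 active means potentiation over 3 SD above the plate norm, cut at about 30% in these data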
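Using a no-wash calcium dye in inducible, force-coupled HEK293 Trex cells expressing D2, we tracked fluorescence each second for 180 s after compound, then for 180 s after EC20 dopamine to detect augmented signalling.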
Anesthetic bind – binds horse apoferritin like a general anesthetic; apoferritin/1-aminoanthracene competitive binding, fluorescence; P02791; Potency, µM (highest dose often 77.5 µM), usual class: inhibitors; AID 485281; actives 0.074% (n = 350,000); further: nearly all actives have a fitted effect of over 20% in size
Target sequence (P02791 2-175 limits assumed): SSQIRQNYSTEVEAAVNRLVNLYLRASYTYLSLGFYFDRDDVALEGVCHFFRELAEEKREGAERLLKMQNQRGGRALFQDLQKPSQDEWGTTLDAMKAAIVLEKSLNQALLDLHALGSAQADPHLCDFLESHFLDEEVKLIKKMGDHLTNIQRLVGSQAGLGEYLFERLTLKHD
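Probe: 1-aminoanthracene (50% saturated, PBS). Protein: horse-spleen apoferritin, 10 uM. Incubation: 10 min, room temperature. Detection: 380 nm excitation, 535 nm emission. Analysis: normalized response, four-parameter Hill.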
D2 PAM-2 – potentiates the human D2 dopamine receptor allosterically; P14416; DiscoveRx D2 beta-arrestin cells, luminescence, 90 min; 100% = 57 uM dopamine signal; potentiation, % (no concentration beside the values); actives 0.23% (n = 360,000); in the data active means potentiation above about 50%; inconclusive means mostly about 30% to 49%
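PathHunter beta-arrestin assay in DiscoveRx D2 cells. Compounds were added with an EC20 of dopamine (50 nM final) for 90 min at 37 deg C. Luminescence was read 1 h after detection reagent, with 57 uM dopamine as the EC100 control.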
D2 ag-2 – agonists of human D2 dopamine receptor; P14416; HEK293 T-REx D2 cells, calcium flux agonist mode; actives 0.53% (n = 340,000); activation, % at 2 µM;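 active means activation over 3 SD above normal in the single-dose calcium agonist read, cut at about 30% in these data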
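HEK293 Trex D2 cells, tetracycline-induced, o/n 30 C 5% CO2; no-wash Ca dye, RT 30–90 min; 10-cycle baseline, 23 nl cpd added, kinetic Ca read 180 s; agonist hits = positive Ca response.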
D3 arrestin ag – confirmation of human D3 dopamine receptor agonists, beta-arrestin; shares compounds with D2 ag-2; DiscoveRx D3 beta-arrestin cells, luminescence, 90 min; Potency, µM (top dose mostly 76.9 µM), most hits filed as activators; actives 4% (n = 2,300); AID 720506; further: nearly all actives have a fitted effect of over 70% in size
D2 ag-3 – activates human D2 dopamine receptor in D3 counterscreen; Potency, µM (titrated, usually from 76.9 µM), actives largely listed as activators; DiscoveRx PathHunter D2 beta-arrestin, luminescence, 90 min; response scale: percent relative to full dopamine signal; actives 5.9% (n = 2,300); shares compounds with D2 ag-2; AID 720507; further: nearly all actives have a fitted effect of over 70% in size
Numbers stand for hits; ! = not confirmed by another sample. Unless noted, the call rests on the fitted dose curve; in most records, active means well fitted curve in the direction sought with a large enough effect; inconclusive means small, poorly fitted or top-dose-only effect, or another doubt; inactive means no such curve, though single readings can be large; an effect the other way counts as inactive or inconclusive.

Screening Cc1ccc2c(CN3CCN(C(=O)c4ccco4)CC3)cc(=O)oc2c1C returned D2 antagonist inactive, D2 ag-1 inactive, D2 PAM-1 inactive, Anesthetic bind inactive, D2 PAM-2 inactive and D2 ag-2 inactive.
Screening CSCCCN1CC[C@@H](N2CCN(c3ccccc3F)CC2)[C@H](O)C1 returned D2 antagonist 79, D2 ag-1 inconclusive, D2 PAM-1 inactive, Anesthetic bind inactive, D2 PAM-2 inactive, D2 ag-2 76, D3 arrestin ag inactive and D2 ag-3 inconclusive.
`O=C(Nc1ccccc1C(F)(F)F)c1cc2ccccc2o1` gave D2 antagonist 47, D2 ag-1 inactive, D2 PAM-1 inactive, Anesthetic bind inactive, D2 PAM-2 inactive, D2 ag-2 inactive, D3 arrestin ag inactive and D2 ag-3 inactive.
`CCCCNC(=O)C1(C)CCN1C(=O)c1c(F)ccc(C)c1F` (stereo unspecified) gave D2 ag-1 inactive and D2 PAM-2 inactive.
`Cc1ccccc1CN1CCN(C(=O)c2ccco2)CC1` gave D2 antagonist 70, D2 ag-1 47, D2 PAM-1 inactive, Anesthetic bind inactive, D2 PAM-2 inactive, D2 ag-2 81, D3 arrestin ag inconclusive and D2 ag-3 20µM.
For Cc1c(C(=O)NC2CCC(C)CC2)oc2ccccc12 (stereo unspecified) the results were D2 antagonist inactive, D2 ag-1 inactive, D2 PAM-1 inactive, Anesthetic bind inactive, D2 PAM-2 inactive, D2 ag-2 43, D3 arrestin ag inactive and D2 ag-3 inactive.
CCOc1ccc(C(=O)NCCc2cnc[nH]2)cc1OCC was read as D2 antagonist inactive, D2 ag-1 inactive, D2 PAM-1 inactive, Anesthetic bind inactive, D2 PAM-2 inactive and D2 ag-2 inactive.
For O=C(CCS(=O)(=O)c1cc(Br)cc2c1N(C(=O)C1CC1)CC2)N1CCN(c2ccccc2)CC1 the results were D2 PAM-1 inactive and Anesthetic bind inactive.
For COC(=O)c1ccc(C)c(NS(=O)(=O)c2cn(C)nc2C)c1 the results were D2 ag-1 inactive, Anesthetic bind inactive and D2 PAM-2 inactive.
`CCn1c2ccc(C)cc2c2n[nH]c(=S)nc21` gave D2 antagonist inactive, D2 ag-1 inactive, D2 PAM-1 inactive, Anesthetic bind inactive, D2 PAM-2 inactive, D2 ag-2 inactive, D3 arrestin ag inactive and D2 ag-3 inactive.
Screening Cc1ccc(C(c2sc3nc(C)nn3c2O)N2CCN(C(=O)c3ccco3)CC2)cc1 (stereo unspecified) returned D2 antagonist inactive, D2 ag-1 inactive, D2 PAM-1 inactive, Anesthetic bind inactive, D2 PAM-2 inactive and D2 ag-2 inactive.
For OC[C@@H]1CCCN1Cc1cn(-c2ccccc2)nc1-c1ccc2c(c1)OCO2 the results were D2 antagonist inactive, D2 ag-1 inactive, D2 PAM-1 inactive, Anesthetic bind inactive, D2 PAM-2 inactive and D2 ag-2 inactive.
CCc1ccc(/C=N/NC(=O)c2nnn(-c3nonc3N)c2C(C)C)cc1 was read as D2 antagonist inactive, D2 ag-1 inactive, D2 PAM-1 inactive, Anesthetic bind inactive, D2 PAM-2 inactive, D2 ag-2 inactive, D3 arrestin ag inactive and D2 ag-3 inactive.
`O=[N+]([O-])c1cc(-c2nc(-c3ccncc3)no2)ccc1Cl` gave D2 antagonist inactive, D2 ag-1 inactive, D2 PAM-1 inactive, Anesthetic bind inactive, D2 PAM-2 inactive and D2 ag-2 inactive.
`CCCn1c(-c2ccc(OC)cc2)nc2ccccc21` gave D2 antagonist inactive, D2 ag-1 inactive, D2 PAM-1 inactive, Anesthetic bind inconclusive, D2 PAM-2 inactive, D2 ag-2 inactive, D3 arrestin ag inactive and D2 ag-3 inconclusive.
For CCn1nc(C(=O)N2CCN(Cc3ccc4c(c3)OCO4)CC2)c2ccccc2c1=O the results were D2 antagonist inactive, D2 ag-1 inactive, D2 PAM-1 inactive, Anesthetic bind inactive, D2 PAM-2 inactive, D2 ag-2 50, D3 arrestin ag inactive and D2 ag-3 inactive.
`CN(CC(=O)NCc1ccc2c(c1)OCO2)S(=O)(=O)c1ccc(Br)s1` gave D2 antagonist inactive, D2 ag-1 inactive, D2 PAM-1 inactive, Anesthetic bind inactive, D2 PAM-2 inactive and D2 ag-2 inactive.
`COc1ccc(S(=O)(=O)N2CCC(N3CCN(Cc4ccccc4)CC3)CC2)cc1` gave D2 antagonist 74, D2 ag-1 inactive, D2 PAM-1 inactive, Anesthetic bind inactive, D2 PAM-2 inactive, D2 ag-2 77, D3 arrestin ag inactive and D2 ag-3 inactive.
For CCN1C(=O)/C(=C/C=C2\N(CC)c3cc(S(=O)(=O)N(C)C)ccc3N2c2ccccc2)SC1=S the results were D2 antagonist inactive, D2 ag-1 inactive, D2 PAM-1 inactive, Anesthetic bind inactive, D2 PAM-2 inactive, D2 ag-2 inactive, D3 arrestin ag inactive and D2 ag-3 inactive.
Screening COc1ccccc1Oc1ccc(S(=O)(=O)N2CCN(C)CC2)cc1 returned D2 antagonist inactive, D2 ag-1 inactive, D2 PAM-1 inactive, Anesthetic bind inactive, D2 PAM-2 inactive and D2 ag-2 inactive.
`CC(C)CC(=O)N1CCN(Cc2ccc3c(c2)OCO3)CC1` gave D2 antagonist inactive, D2 ag-1 inconclusive, D2 PAM-1 inactive, Anesthetic bind inactive, D2 PAM-2 inactive, D2 ag-2 80, D3 arrestin ag inactive and D2 ag-3 inconclusive.
O=C(N/C(=C/c1ccc(F)cc1)C(=O)N1CCOCC1)c1ccccc1 was read as D2 antagonist inactive, D2 ag-1 inactive, D2 PAM-1 inactive, Anesthetic bind inactive, D2 PAM-2 inactive, D2 ag-2 inactive, D3 arrestin ag inactive and D2 ag-3 inactive.
Screening Cc1ncc(C[n+]2csc(CCO)c2C)c(N)n1 returned D2 antagonist 67.8!, D2 ag-1 inactive, D2 PAM-1 inactive, Anesthetic bind inactive, D2 PAM-2 inactive, D2 ag-2 55.4!, D3 arrestin ag inactive and D2 ag-3 inactive.
Screening O=C(NC(=S)N1CCN(Cc2ccccc2)CC1)c1ccco1 returned D2 antagonist inactive, D2 ag-1 inactive, D2 PAM-1 inactive, Anesthetic bind inactive, D2 PAM-2 inactive, D2 ag-2 70, D3 arrestin ag inactive and D2 ag-3 inactive.
